# This is part of a sample that, as a whole, favours compounds with a hit. Of some 83,000 tested, about 20% had one in any assay.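 Compound tested at a single concentration for 48 hours in 96-well plates; a percent growth value below 10 was scored as active.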 Unmarked numbers belong to inactive results. Activity calls are given as the source filed them.
# Tests used:
# Experiment in all cases: NCI-60 one-dose screen, 48 h (100 = growth as untreated, 0 = no growth, -100 = all killed)
# Conditions in all cases: 10 µM
# SR leukemia = tested on: SR leukemia
# OVCAR-5 ovarian = tested on: OVCAR-5 ovarian
# SK-OV-3 ovarian = tested on: SK-OV-3 ovarian
# IGROV1 ovarian = tested on: IGROV1 ovarian
# OVCAR-3 ovarian = tested on: OVCAR-3 ovarian
# HS 578T breast = tested on: HS 578T breast
# NCI/ADR-RES ovarian = tested on: NCI/ADR-RES ovarian
# OVCAR-8 ovarian = tested on: OVCAR-8 ovarian
# OVCAR-4 ovarian = tested on: OVCAR-4 ovarian
Structure (SMILES),growth (SR leukemia),growth (OVCAR-5 ovarian) [%],growth (SK-OV-3 ovarian) [%],growth (IGROV1 ovarian) [%],growth (OVCAR-3 ovarian),growth (HS 578T breast),growth (NCI/ADR-RES ovarian),growth (OVCAR-8 ovarian) [%],growth (OVCAR-4 ovarian) [%]
Cc1ccc(C2=NN(c3ccc(S(C)(=O)=O)cc3)C(=O)CC2)cc1,4.47% (active),53.1,19.9,59.2,-14.7% (active),-1.17% (active),6.72% (active),,
O=S(=O)(NCCCNc1nccc(-c2cn(-c3ccccc3)nc2-c2ccc(Cl)c(O)c2)n1)c1ccccc1,42%,,83.8,73.5,66.8%,67.3%,33.3%,59.5,
CCCCN(CCCC)C(=O)[C@H](CC)[C@@H]1CC[C@@H](C)[C@@H]([C@H](C)[C@@H](O)[C@@H](C)C(=O)[C@H](CC)C2O[C@]3(C=CC(=O)[C@]4(CC[C@@](C)([C@H]5CC[C@](O)(CC)[C@H](C)O5)O4)O3)[C@H](C)C[C@@H]2C)O1 (some centres not stated),75.1%,39.4,51.9,59.3,,43.1%,78.2%,34.7,42.7

# — PubChem BioAssay (NCI)
